Measurements as given in PubChem BioAssay (Tox21).
Calls of active or inactive are those of the source. Calls follow the shape of the dose curve; as a rule, active = well fitted inhibition curve with a large enough effect in the repeat runs (not every such curve was filed as active); inconclusive = weak or mixed curves; inactive = flat fitted curve, though single readings scatter.

Target: Thyrotropin-releasing hormone receptor (Homo sapiens) (UniProt P34981)
Experiment: qHTS assay to identify small molecule antagonists of the thyrotropin-releasing hormone receptor (TRHR) signaling pathway (AID 1346877)
Details: TRHR-HEK293, TRH-induced calcium fluorescence, antagonist mode; series mostly up to 51.3 µM
Text: National Center for Advancing Translational Sciences [NCATS]
NIH Chemical Genomics Center [NCGC]
U.S. Environmental Protection Agency [EPA]
National Institutes of Environmental Health Sciences [NIEHS]
National Toxicology Program [NTP]
U.S. Food and Drug Administration [FDA]
Thyrotropin-releasing hormone (TRH) receptor (TRHR) is a G-protein-coupled receptor which binds the tripeptide thyrotropin releasing hormone. TRHR is found in the brain and, when bound by TRH, acts (through phospholipase C) to increase intracellular inositol trisphosphate. It plays a crucial role in the anterior pituitary where it controls the synthesis and secretion of thyroid stimulating hormone and prolactin. The TRHR-Hek293 assay is a cell-based assay, and it has the potential to screen G protein-coupled receptors. A compound/drug can either activate (agonist) or suppress (antagonist) GPCRs that can be monitored by levels of intracellular calcium. In this assay, the Tox21 10K compound library was screened to identify potential TRHR antagonists.
Tox21 Assay Protocol Summary:
The TRHR-Hek293 cells were dispensed at 1500cells/4uL/well in 1536-well black-clear bottom plates using a Multidrop dispenser. After the assay plates were incubated at a 37 C/5% CO2 incubator for 18 hours, 4 uL of Dye-Loading Solution was added to each well. The plates were incubated at 37 C for 2 hours. For agonist mode, 23 nL of compounds dissolved in DMSO, positive controls or DMSO only was transferred to the assay plate by a pin tool. The fluorescence intensity in the plates was measured using FDSS 7000EX kinetic plate reader for 3 min at 1 sec intervals. For antagonist mode, 23 nL of compounds dissolved in DMSO, positive controls or DMSO only was transferred to the assay plate by a pin tool. After 5 min incubation at room temperature, 1 uL of TRH was added on the top of the cell/compound mixtures to achieve a final agonist concentration of 1 nM. The fluorescence intensity in the plates was measured using FDSS 7000EX kinetic plate reader for 3 min at 1 sec intervals. Each test compound was measured at 15 concentrations and in triplicates.

Sequence of Thyrotropin-releasing hormone receptor (Homo sapiens) (P34981 whole entry, looked up): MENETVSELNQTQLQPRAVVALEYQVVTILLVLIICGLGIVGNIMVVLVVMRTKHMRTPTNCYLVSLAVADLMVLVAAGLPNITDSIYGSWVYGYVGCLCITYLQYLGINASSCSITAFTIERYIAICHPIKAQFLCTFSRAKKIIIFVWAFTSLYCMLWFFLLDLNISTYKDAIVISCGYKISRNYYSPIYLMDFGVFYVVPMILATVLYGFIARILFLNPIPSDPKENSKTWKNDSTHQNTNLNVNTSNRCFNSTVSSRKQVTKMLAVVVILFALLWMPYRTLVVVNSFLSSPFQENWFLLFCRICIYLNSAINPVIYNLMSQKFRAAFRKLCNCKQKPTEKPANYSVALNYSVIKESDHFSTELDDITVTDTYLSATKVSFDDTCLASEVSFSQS

Row | Compound | outcome
1 | CCCOC(=O)c1ccc(C(=O)OCCC)nc1 | inactive
2 | CC1C2CC(CC2C2CCCC(O)C2)C1(C)C (stereo not given) | inactive
3 | CO[C@H]1O[C@H](CO)[C@@H](O)[C@H](O)[C@H]1O | inactive
4 | CCCCCCCC/C=C\CCCCCCCC(=O)OC(CO)CO | inactive
5 | Cc1nccn1-c1ccc(Sc2cccc(C3(C(N)=O)CCOCC3)c2)cc1 | inactive
6 | C[N+](C)(C)CCOC(N)=O | inactive
7 | CCCCC(CC)C(=O)OCCOCCOCCOCCOC(=O)C(CC)CCCC (stereo not given) | inactive
8 | O=C(CCCCCCCCC#CI)Oc1ccccc1 | inactive
9 | COC(=O)c1cc(Cl)ccc1NS(=O)(=O)C(F)(F)F | inactive
10 | Brc1cc(-c2ccc(Br)c(Br)c2Br)cc(Br)c1Br | inactive
11 | CCCCC(=O)O[C@]1(C(=O)CO)CC[C@H]2[C@@H]3CCC4=CC(=O)CC[C@]4(C)[C@H]3[C@@H](O)C[C@@]21C | inactive
12 | CC(=O)Nc1ccccc1C | inactive
13 | C=CCOC(=O)/C=C\C(=O)OCC=C | inactive
14 | CN(C)C(=O)Nc1ccc(Oc2ccc(Cl)cc2)cc1 | inactive
15 | CCCCCCOC(=O)C(C)C | inactive
16 | O=C(c1ccc(O)cc1)c1ccc(Cl)cc1 | inactive
17 | O=C(C(=O)c1ccccc1)c1ccccc1 | inactive
18 | CC(COc1ccc(C(C)(C)C)cc1)OS(=O)OCCCl (stereo not given) | inactive
19 | C=CC(C)(O)CCCC(C)CCCC(C)CCCC(C)C (stereo not given) | inactive
20 | CC(Cl)C(Cl)Cl (stereo not given) | inactive

Row | Compound | outcome
21 | CCOC(=O)c1ccccc1OC | inactive
22 | OC/C(Br)=C(\Br)CO | inactive
23 | c1cc[c]([Bi]([c]2ccccc2)[c]2ccccc2)cc1 | inactive
24 | O=C(O)c1cccc(O)c1 | inactive
25 | CC[C@H](NC(=O)c1cc(F)ccc1NS(=O)(=O)c1cccc2cccnc12)c1ccccc1 | inactive
26 | CC(=O)Oc1ccc2c(c1)CC[C@@H]1[C@@H]2CC[C@]2(C)[C@@H](O)CC[C@@H]12 | inactive
27 | CCCCN(CCCC)C(=S)SSC(=S)N(CCCC)CCCC | inactive
28 | Fc1ccccc1[C@@H](F)COC1CCC(Nc2ncnc3[nH]ncc23)CC1 (stereo not given in full) | inactive
29 | O=C(O)c1snc(Cl)c1Cl | inactive
30 | O=C(N/N=C/c1ccc([N+](=O)[O-])o1)c1ccc(O)cc1 | inactive
31 | Cn1c(=O)c2c(ncn2CC(=O)O)n(C)c1=O | inactive
32 | CC1=CC(=O)CC(C)(C)C1(O)/C=C/C(C)=C\C(=O)O (stereo not given) | inactive
33 | CCCCCCCCCCOS(=O)(=O)O | inactive
34 | O=C(CCCCCCC(=O)Nc1ccccc1)NO | inactive
35 | CN1C(=O)CC(C)(c2ccccc2)C1=O (stereo not given) | inactive
36 | Cc1ccc(S(=O)(=O)NC2CCCCC2)cc1 | inactive
37 | CN(C)CCOC1=Cc2ccccc2Sc2ccc(Cl)cc21 | inactive
38 | COc1ccc(CCC(=O)c2c(O)cc(O[C@@H]3O[C@H](CO)[C@@H](O)[C@H](O)[C@H]3O[C@@H]3O[C@@H](C)[C@H](O)[C@@H](O)[C@H]3O)cc2O)cc1O | inactive
39 | Nc1nc(Cl)nc2c1ncn2[C@@H]1O[C@H](CO)[C@@H](O)[C@@H]1F | inactive
40 | C=CC(=O)NCOCC(C)C | inactive
